This is a sample that favours compounds with a hit; in the whole collection about 2.7% have one here.
GLP-1R inv ag = inverse agonists of human GLP-1 receptor; P43220; HEK293 GLP-1R CRE-luciferase, luminescence, 24 h; GLP-1R form is constitutively active; Potency, µM (highest dose often 38.3 µM), usual class: inhibitors; 410,000 compounds, 1.6% hits; further: nearly all actives have a fitted effect of over 55% in size
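qHTS in 1536-well format: reporter HEK293 cells expressing constitutive GLP-1R activity in DMEM + 10% Nu serum, 24 hr with compounds at 37 deg C, luminescence read after 12 min with detection reagent.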
rTrxR1 inhibitor = blocks rat thioredoxin reductase 1; recombinant rTrxR1, NADPH fluorescence consumption, selenite substrate; Potency, µM (series often up to 114 µM), usual class: inhibitors; 390,000 compounds, 1% hits; AID 588453; further: nearly all actives have a fitted effect of over 65% in size
Target sequence (O89049 whole entry, looked up): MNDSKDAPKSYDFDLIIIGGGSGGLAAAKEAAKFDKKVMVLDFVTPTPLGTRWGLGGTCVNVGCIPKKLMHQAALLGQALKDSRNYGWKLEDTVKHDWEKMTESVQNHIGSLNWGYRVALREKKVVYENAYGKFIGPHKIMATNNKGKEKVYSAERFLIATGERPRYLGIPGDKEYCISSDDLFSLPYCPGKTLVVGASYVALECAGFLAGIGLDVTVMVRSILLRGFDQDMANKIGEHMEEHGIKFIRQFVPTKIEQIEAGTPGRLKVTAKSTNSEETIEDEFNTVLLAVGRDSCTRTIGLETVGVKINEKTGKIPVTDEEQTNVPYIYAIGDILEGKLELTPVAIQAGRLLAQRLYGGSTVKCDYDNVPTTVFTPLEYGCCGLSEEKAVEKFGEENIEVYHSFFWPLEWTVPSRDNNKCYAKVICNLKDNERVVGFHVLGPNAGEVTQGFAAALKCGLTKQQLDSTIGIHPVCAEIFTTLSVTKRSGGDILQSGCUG
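Rat TrxR1 (90 nM in the dispensed reagent) was pre-reduced with 400 uM NADPH for 5 min at room temperature, then incubated with compound for 15 min. After 400 uM selenite was added, NADPH fluorescence (Ex 340/Em 450 nm) was followed for 8 min.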
HEK293 tox = cytotoxicity counter-screen for GLP-1 receptor inverse agonists; HEK293 cAMP-luciferase reporter cells, luminescence, 24 h; Potency, µM (doses to about 38.3 µM), actives largely listed as inhibitors; 410,000 compounds, 0.13% hits;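 further: loss of luciferase light is scored as toxicity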
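MLSMR compounds, 24 hr on cells at 37 deg C/5% CO2; luminescence after luciferase reagent (12 min RT). Inhibition counted as the undesired cytotoxic outcome.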
GLP-1R agonist = GLP-1 receptor (human) agonism | P43220 | AID 624172 | HEK293 GLP-1R CRE-luciferase, luminescence, 4-6 h; cells express a hypersensitive GLP-1R form | Potency, µM (series often up to 45.6 µM), usual class: activators | 380,000 compounds, 0.007% hits
TrxR1 substrate = substrates of rat thioredoxin reductase 1. O89049. purified TrxR1 substrate turnover, NADPH consumption readout. Potency, µM (series often up to 114 µM). 390,000 compounds, 0.01% hits. AID 588456; further: nearly all actives have a fitted effect of over 50% in size
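Rat TrxR1, dispensed at 90 nM, was prereduced with 400 uM NADPH (final) for 5 min at ~22 deg C, then incubated with compound 15 min before 400 uM selenite. A first-read NADPH fluorescence drop versus no-compound background flagged substrates.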
IDH1 R132H inh = blocks human mutant IDH1 R132H enzyme; O75874; Potency, µM (titrated, usually from 76.6 µM), hits mostly inhibitors; AID 602179; 390,000 compounds, 0.093% hits; IDH1-R132H enzyme, NADPH consumption, diaphorase/resazurin fluorescence; further: nearly all actives have a fitted effect of over 65% in size
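IDH1-R132H (0.5 ug/mL) preincubated 30 min with compound, then NADPH (0.016 mM) and alpha-KG (2 mM) added; 80 min at RT, pH 7.5. Remaining NADPH coupled via diaphorase/resazurin to fluorescence (540/590 nm); concentration-response curves normalized to no-enzyme control.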
Each line names hits and unclear results; the compound was inactive in the other large screens. The call rests on the fitted dose curve; in most records, active means well fitted curve in the direction sought with a large enough effect; inconclusive means small, poorly fitted or top-dose-only effect, or another doubt; inactive means no such curve, though single readings can be large; an effect the other way counts as inactive or inconclusive.

Cc1onc(-c2ccccc2Cl)c1C(=O)OCC(=O)N1CCCc2ccccc21	GLP-1R inv ag 10µM
O=C(NC(=S)Nc1ccc(Cl)c(C(=O)O)c1)c1ccc(OCc2ccccc2)cc1	none
COc1cc(/C=C2/C(=O)ON=C2c2ccccc2)ccc1O	rTrxR1 inhibitor 13µM
Cc1ccc2nc(-c3ccc(NC(=O)C4CCCO4)cc3)[nH]c2c1 (configuration not stated)	GLP-1R inv ag 7.94µM
COc1ccc(C2=NO[C@@H]3C(=O)N(c4cccc(C)c4C)C(=O)[C@H]23)cc1OC	none
O=C(CSc1nc(-c2cccs2)nc2cc(=O)[nH]n12)Nc1cccc(C(F)(F)F)c1	GLP-1R inv ag inconclusive (no result: GLP-1R agonist)
CCCC1=Nc2cc(C(=O)NC3CCCCC3)ccc2Sc2ccc(C)cc21	GLP-1R inv ag 0.794µM, HEK293 tox inconclusive (no result: GLP-1R agonist)
Cc1ccccc1/C=C/C12NC(=O)CN1c1ccccc1C2(C)C (configuration not stated)	GLP-1R inv ag inconclusive
Cc1ccccc1C(=O)NNc1ccc([N+](=O)[O-])cc1	none
CC(C)COc1ccc(C(=O)CCN2CCCCC2)cc1	GLP-1R inv ag inconclusive, rTrxR1 inhibitor 1.4µM, HEK293 tox inconclusive
Cc1ccc(-n2nnnc2CNC(=O)c2cc(C(F)(F)F)cc(C(F)(F)F)c2)cc1C	none (no result: GLP-1R agonist)
C/C(=N\NC(=S)NCc1ccccc1)c1ccc(Cl)s1	none
O=C(O)c1ccc(-n2ncc(Cl)c(Cl)c2=O)cc1	none (no result: rTrxR1 inhibitor, TrxR1 substrate)
OC(Cc1ccccc1Br)c1ncc(-c2cccc(C(F)(F)F)c2)[nH]1 (configuration not stated)	GLP-1R inv ag 10µM (no result: rTrxR1 inhibitor, TrxR1 substrate, IDH1 R132H inh)
C#CCOCCOCCOCCNc1nc(N2CCN(C(=O)[C@H](CCCCN)n3cc(CCCC)nn3)CC2)nc(N2CCN(C(=O)[C@H](Cc3ccc(O)cc3)n3cc(CCO)nn3)CC2)n1	rTrxR1 inhibitor 14µM
CCOC(=O)Cc1ccc(NC(=O)c2ccccc2Br)cc1	GLP-1R inv ag inconclusive
O=C(Nc1ccc(N2CCCC2)cc1)C(Cl)c1ccccc1 (configuration not stated)	rTrxR1 inhibitor 16µM
O=c1[nH]c2cc3c(cc2cc1CN(Cc1cccs1)Cc1nnnn1Cc1ccco1)OCCO3	rTrxR1 inhibitor 16µM
CC(=O)Nc1ccc(CN2CCc3c([nH]c4ccccc34)C2C(C)(C)C)cc1 (configuration not stated)	GLP-1R inv ag inconclusive, rTrxR1 inhibitor inconclusive
CCN1CCN(C(c2cccc(Cl)c2)c2c(O)cc(C)n(CCOC)c2=O)CC1 (configuration not stated)	rTrxR1 inhibitor inconclusive (no result: GLP-1R agonist)
Cc1ccccc1C(=O)Nc1cccc(C(=O)Nc2ccccc2C(=O)O)c1	none
Cc1ccc(C)c(NC(=O)CCN2C(=O)c3ccccc3Sc3ncccc32)c1	rTrxR1 inhibitor 50.1µM (no result: GLP-1R agonist)
O=C(C1CCN(Cc2cc(Cl)ccc2O)CC1)N1CCN(Cc2ccccc2)CC1	GLP-1R inv ag 7.1µM
COC(=O)C1=C(C(=O)OC)[C@]2([C@@H]3CC=CCN[C@@H](Cc4ccccc4)C(=O)N3Cc3ccccc3)C=C[C@H]1O2	GLP-1R inv ag inconclusive
COc1ccc(S(=O)(=O)c2c(C(=O)c3ccc(C)c(C)c3)cnc3ccc(C)cc23)cc1	GLP-1R inv ag inconclusive (no result: GLP-1R agonist)
CC[n+]1c(-c2ccc(C)cc2)csc1Nc1c(C)n(C)n(-c2ccccc2)c1=O	GLP-1R inv ag 8.9µM
COc1ccc(-c2cn3c(n2)sc2cc(C(=O)NCCc4ccccc4)ccc23)cc1	none (no result: GLP-1R agonist)
Cc1ccc(N2C(=O)CC(Sc3nccc(C)n3)C2=O)cc1 (configuration not stated)	none
Cc1ccc(C(=O)CCS(=O)(=O)c2ccc(Br)cc2)cc1	rTrxR1 inhibitor 0.501µM
COc1ccc(C(=O)CCS(=O)(=O)c2ccc(C)cc2)cc1	GLP-1R inv ag inconclusive, rTrxR1 inhibitor 14.1µM, HEK293 tox inconclusive
O=C(C=C(C(=O)c1ccccc1)c1ccccc1)c1ccccc1	GLP-1R inv ag 8.91µM
Cc1c(Cl)cccc1NS(=O)(=O)c1ccc(NS(=O)(=O)c2ccc3c(c2)OCCO3)cc1	GLP-1R inv ag inconclusive
CCOC(=O)C1=C(CCl)NC(=O)NC1c1ccc2c(c1)OCO2 (configuration not stated)	rTrxR1 inhibitor 11.2µM
C=C(C)C(=O)N1CC2(CC(c3cccc(NC(=O)/C=C\C=C/C)c3)=NO2)C[C@H]1C(N)=O (some centres not stated)	rTrxR1 inhibitor 20µM
CCN(CC)c1ccc(C(=O)NCc2nc3cccnc3n2Cc2ccc(C)cc2)cc1	none (no result: GLP-1R agonist)
CCc1ccc(-c2csc(NC(=O)C3CCCO3)c2C(=O)OC(C)C)cc1 (configuration not stated)	GLP-1R inv ag 1.3µM
Oc1cc2c(cc1C(c1ccc(Cl)c(Cl)c1)N1CCCC1)OCO2 (configuration not stated)	rTrxR1 inhibitor 3.5µM
CCn1c(SC(C)C(=O)NCc2ccco2)nnc1-c1ccccc1 (configuration not stated)	none (no result: GLP-1R inv ag, HEK293 tox, GLP-1R agonist, IDH1 R132H inh)
O=C(Nc1ccc(Cl)cn1)c1ccc(COc2ccccc2Br)o1	GLP-1R inv ag inconclusive
CC1CC(C)CN(S(=O)(=O)c2ccc(C(=O)NCc3ccc4c(c3)OCO4)cc2)C1 (configuration not stated)	GLP-1R inv ag 10µM
Cc1cn2c(=O)cc(COc3ccc(NC(=O)COc4ccccc4)cc3)nc2s1	none
Cc1ccc2c(c1)c(=O)c(S(=O)(=O)c1ccc(C)c(C)c1)cn2CC(=O)Nc1ccccc1	none

Source: PubChem BioAssay
